A549 viability – kills or reduces viability of A549 cells in Nrf2 counter-screen; A549 ARE-Fluc cells, CellTiter-Fluor viability, 18-24 h; Potency, µM (highest dose often 46 µM), for the others: at the highest dose activity change, negative = cytotoxicity, usual class: inhibitors; actives 0.16% (n = 390,000); AID 504648; also: % is scaled to controls: 0 for no effect and ±100 for the full control effect
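A549 ARE_Fluc cells in 5% FBS OPTI-MEM were exposed to compounds in concentration-response for 18-24 h at 37 deg C. Viability was read by CellTiter-Fluor fluorescence (Ex 405/Em 525) after 30 min, before the luciferase read.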
Nrf2 inh – blocks Nrf2 signaling; A549 ARE-Fluc reporter, luciferase luminescence, 18-24 h; actives 2.1% (n = 360,000); Potency, µM (series often up to 46 µM), for the others: at the highest dose activity change, negative = inhibition, usual class: inhibitors; also: % is scaled to controls: 0 for no effect and ±100 for the full control effect; nearly all actives have a fitted effect of over 60% in size
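A549 ARE_Fluc cells, 5000/well, 5% FBS OPTI-MEM; compounds in dose-response, 18-24 h at 37 °C/5% CO2; CellTiter-Fluor viability read (Ex 405/Em 525), then BugLite luciferase luminescence = Nrf2 activity.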
Rango-impB inh – inhibitors of Rango-importin beta complex formation; Rango CFP/YFP FRET sensor + importin beta, 45 min; Potency, µM (doses to about 92.2 µM), for inactives: top-dose inhibition of complex formation; actives 0.031% (n = 340,000); calls by dose curve;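 also: 0% = DMSO wells and 100% = buffer wells lacking importin beta; nearly all actives have a fitted effect of over 15% in size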
Target sequence (Q14974 whole entry, looked up): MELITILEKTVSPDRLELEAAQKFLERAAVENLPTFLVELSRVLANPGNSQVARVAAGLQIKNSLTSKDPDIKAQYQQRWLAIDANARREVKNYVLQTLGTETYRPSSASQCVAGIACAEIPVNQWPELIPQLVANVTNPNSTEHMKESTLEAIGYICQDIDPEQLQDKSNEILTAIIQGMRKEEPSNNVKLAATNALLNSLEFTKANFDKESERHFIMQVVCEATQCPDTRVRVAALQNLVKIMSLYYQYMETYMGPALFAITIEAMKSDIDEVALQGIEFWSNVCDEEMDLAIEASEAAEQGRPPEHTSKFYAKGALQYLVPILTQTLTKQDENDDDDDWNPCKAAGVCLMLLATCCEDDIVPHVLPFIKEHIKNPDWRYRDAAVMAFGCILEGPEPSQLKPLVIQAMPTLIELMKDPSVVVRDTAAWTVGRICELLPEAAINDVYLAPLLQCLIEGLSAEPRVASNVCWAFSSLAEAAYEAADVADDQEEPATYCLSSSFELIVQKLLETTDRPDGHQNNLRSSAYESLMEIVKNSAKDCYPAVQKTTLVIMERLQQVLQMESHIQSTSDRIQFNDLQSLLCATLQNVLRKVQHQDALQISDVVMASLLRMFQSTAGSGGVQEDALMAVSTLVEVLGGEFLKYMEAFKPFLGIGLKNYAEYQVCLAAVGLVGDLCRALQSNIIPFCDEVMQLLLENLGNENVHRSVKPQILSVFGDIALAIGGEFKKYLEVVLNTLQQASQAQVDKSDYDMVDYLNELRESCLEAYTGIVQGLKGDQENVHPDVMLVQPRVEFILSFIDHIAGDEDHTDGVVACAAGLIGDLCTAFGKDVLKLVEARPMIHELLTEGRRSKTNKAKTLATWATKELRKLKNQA
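Inhibition scored from the CFP 486 nm/YFP 530 nm FRET ratio 45 min after adding 0.125 microM importin beta to 50 nM Rango biosensor preincubated 5 min with compound (room temperature, PBS with DTT, Tween-20, BSA). No-importin wells as positive control.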
Nrf2 activator – Nrf2 pathway activation; AREc32 ARE-luciferase reporter (MCF7-derived line), luminescence, 24 h; Potency, µM (highest dose often 46.1 µM), for inactives: at the top dose activation, hits mostly activators; actives 0.31% (n = 410,000); also: % of control where 0% means no effect; nearly all actives have a fitted effect of over 65% in size
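Luciferase luminescence (Steady-Glo, 30 min at room temperature) served as the read-out of ARE activation in AREc32 cells treated with compounds for 24 hr at 37 deg C.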
Rango release inh – inhibitors of RanGTP-induced Rango-importin beta complex dissociation | O95149+P62826 | Biochemical FRET Rango-importin beta, RanGTP-induced dissociation | Potency, µM (doses to about 46.1 µM), for inactives: at the highest dose activity change, negative = inhibition | actives 0.071% (n = 340,000) | AID 540253; calls by dose curve; also: % of control where 0% means no effect; nearly all actives have a fitted effect of over 45% in size
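Rango (0.1 uM)–importin beta (0.25 uM) complex; RanGTP-RCC1 trigger; 45 min RT; CFP/YFP FRET read.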
Numbers without * were called inactive; [ ] = remark or other dose. A selection: hits, their analogues and other compounds. The true share with any hit is near 2.3%. Unless noted, calls follow the shape of the dose curve; as a rule, active = well fitted curve in the direction sought with a large enough effect; inconclusive = small, poorly fitted or top-dose-only effect, or another doubt; inactive = no such curve, though single readings can be large; an effect the other way counts as inactive or inconclusive. Potency is read from the fitted curve at half-maximal effect.

What do the screens show for `Cc1cc(Sc2nnc(N)s2)c2ccccc2n1`?
A549 viability: -4%; Nrf2 inh: inconclusive; Rango-impB inh: -4%; Nrf2 activator: -5%; Rango release inh: -1%

What do the screens show for `O=C(Cc1ccccc1[N+](=O)[O-])Nc1cccc(S(=O)(=O)NC2=NCCCCC2)c1`?
A549 viability: 11%; Nrf2 inh: inconclusive; Rango-impB inh: -4%; Nrf2 activator: 0%; Rango release inh: -1%

What do the screens show for `O=C(NCc1ccccc1)c1cc(=O)c2ccccc2o1`?
A549 viability: 0%; Nrf2 inh: inconclusive; Rango-impB inh: 2%; Nrf2 activator: 0%; Rango release inh: -4%

How did CCc1ccc(NC(=O)CC2C(=O)OCCN2CC)cc1 (centres undefined) do in these assays?
A549 viability: -15%; Nrf2 inh: inconclusive; Nrf2 activator: 8%

How did CCc1ccc(OCCn2c(C3CC(=O)N(Cc4ccc(F)cc4)C3)nc3ccccc32)cc1 (centres undefined) do in these assays?
A549 viability: -17%; Nrf2 inh: 15µM*; Nrf2 activator: -3%

How did CC1CCCCC1NC(=O)CN1CCC(NC(=O)c2ccc([N+](=O)[O-])cc2)CC1 (centres undefined) do in these assays?
A549 viability: -6%; Nrf2 inh: 7.3µM*; Rango-impB inh: -2%; Nrf2 activator: -1%; Rango release inh: 0%

Results for COc1ccc(NC(=O)/C(C#N)=C/c2c(C)nn(-c3ccc(F)cc3)c2Cl)cc1Cl ?
A549 viability: 1%; Nrf2 inh: -1%; Rango-impB inh: 4%; Nrf2 activator: 3%; Rango release inh: 26%

What do the screens show for `COC(=O)c1cc(NC(=O)c2ccc(Cn3cc(Cl)cn3)o2)cc(C(=O)OC)c1`?
A549 viability: inconclusive; Nrf2 inh: 21µM*; Rango-impB inh: 2%; Nrf2 activator: 0%; Rango release inh: -10%

How did CCCCCCNC(=O)CNC(=S)N(Cc1cccs1)C1CCCCC1 do in these assays?
A549 viability: inconclusive; Nrf2 inh: 16µM*; Rango-impB inh: -1%; Nrf2 activator: 0%; Rango release inh: 0%

How did CC(C)Oc1ccc(CNC(=O)c2ccc3nc(SCc4ccc(F)cc4)n(C)c3c2)cc1 do in these assays?
A549 viability: 2%; Nrf2 inh: 11%; Nrf2 activator: 1%

Results for C=CC[C@@H](CC(=O)N[C@H](CO)Cc1ccccc1)C(=O)N[C@H](COC(=O)[C@@H](CC=C)CC(=O)OC(C)(C)C)Cc1c[nH]c2ccccc12 ?
A549 viability: 12µM*; Nrf2 inh: 21µM*; Rango-impB inh: -1%; Nrf2 activator: -4%; Rango release inh: 21%

How did COC1=C(Nc2ccccc2)C(=O)c2ccccc2C1=O do in these assays?
A549 viability: -2%; Nrf2 inh: -1%; Rango-impB inh: 0%; Nrf2 activator: 0%; Rango release inh: -1%

Results for COc1cccc(CN(C)C(=O)c2ccc(Cl)c(S(=O)(=O)N3CCCCCC3)c2)c1OC ?
A549 viability: -16%; Nrf2 inh: 18µM*; Rango-impB inh: -4%; Nrf2 activator: 1%; Rango release inh: -8%

Results for CCCc1cc(C(=O)O)c2ccccc2n1 ?
A549 viability: 6%; Rango-impB inh: -6%; Nrf2 activator: 0%; Rango release inh: 0%

What do the screens show for `c1ccc(N2CC3COc4ccccc4C3=N2)cc1` (centres undefined)?
A549 viability: inconclusive; Nrf2 inh: inconclusive; Rango-impB inh: inconclusive; Nrf2 activator: 8.9µM*; Rango release inh: inconclusive

Results for Cc1cccc(Cc2c(C)nc3c(-c4ccccc4)c(C)[nH]n3c2=O)c1 ?
A549 viability: inconclusive; Nrf2 inh: 5.8µM*; Nrf2 activator: 1%

How did CCC(=O)Nc1nc(C)c(-c2csc(Nc3ccc(C(=O)O)cc3)n2)s1 do in these assays?
A549 viability: -1%; Nrf2 inh: 16%; Rango-impB inh: 3%; Nrf2 activator: -1%; Rango release inh: 39%

Screening results from PubChem.
